Data as given in PubChem BioAssay.
Inconclusive results are not listed. Active and inactive are the calls of the source.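 How the source made its calls, unless noted: active means normalized viability below 100% at a tested concentration; inactive means the rest.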

Columns and labels:
[1] = viability loss in pontine glioma line – cell-based, SU-DIPG-XVII, MIPE5.0, CellTiter-Glo, qHTS, dose response (AID 1347060; cut-off not given, nearly all actives have AC50 up to about 26 µM;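 on AC50: cells exposed to compound for 48 hours before viability readout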); conditions: CellTiter-Glo ATP luminescence
[2] = viability loss in pontine glioma line – cell-based, SU-DIPG-XIII, MIPE4.0, CellTiter-Glo, qHTS, dose response (AID 1347061; cut-off not given, nearly all actives have AC50 up to about 37 µM;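 further: cells exposed to compound for 48 hours before readout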); conditions: CellTiter-Glo ATP luminescence
[3] = viability loss in pontine glioma line – cell-based, JHH-DIPG-1, MIPE4.0, CellTiter-Glo, qHTS, dose response (AID 1347062; cut-off not given, nearly all actives have AC50 up to about 27 µM;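 on AC50: cells exposed to compound for two days before readout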); conditions: JHH-DIPG-1 viability, CellTiter-Glo ATP luminescence
[4] = viability loss in pontine glioma line – cell-based, SU-DIPG-XIII, MIPE5.0, CellTiter-Glo, qHTS, dose response (AID 1347064; cut-off not given, nearly all actives have AC50 up to about 23 µM;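 on AC50: cells exposed to compound for 48 hours before the viability read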); conditions: CellTiter-Glo ATP luminescence
[5] = viability loss in pontine glioma line – cell-based, SU-DIPG-XXV, MIPE5.0, CellTiter-Glo, qHTS, dose response (AID 1347065; cut-off not given, nearly all actives have AC50 up to about 26 µM;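 further: cells exposed to compound for 48 hours before ATP readout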); conditions: CellTiter-Glo ATP luminescence
[6] = growth inhibition of DIPG cells – cell-based, MIPE4.0 library, CellTiter-Glo luminescence, qHTS (AID 1347066; cut-off not given, nearly all actives have AC50 up to about 30 µM;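 further: cells exposed to compound for 48 hours before readout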); conditions: SU-DIPG-VI viability, CellTiter-Glo ATP luminescence
[7] = JHH-DIPG-1 glioma cell viability, MIPE5.0 library, CellTiter-Glo luminescence, qHTS (AID 1347067; cut-off not given, nearly all actives have AC50 up to about 26 µM;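 further: cells exposed to compound for 48 hours before readout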); conditions: JHH-DIPG-1 glioma viability, CellTiter-Glo ATP luminescence
[8] = growth inhibition of DIPG cells – cell-based, MIPE5.0 library, qHTS (AID 1347068; cut-off not given, nearly all actives have IC50 up to about 30 µM;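 on IC50: cells exposed to compound for 48 hours before viability readout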); conditions: SU-DIPG-XXV viability
[9] = viability loss with induced miR-34 in A549 – imaging, A549 dox-inducible miR-34, nuclei and caspase counts, primary screen (AID 1347080;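 active means compounds whose cell count with miR-34 switched on is under 0.7 times the count with it off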); conditions: A549 miR-34 inducible, Hoechst nuclei count, 48 h
[10] = compounds altering HSF1 focus formation in cells – imaging, Selleck Cancer Library (AID 1347162; in the data active means plate-normalised HSF1 focus index below about 0.46); conditions: human cells, HSF1 nuclear foci imaging, at 10 µM; SSMD: measured here: HSF1 foci SSMD mean; cell count: measured here: cell number; plate-normalised HSF1 focus index: stronger effect = lower value
[11] = MELAS cybrid and Rieske KO viability enhancers – cell-based, MELAS cybrids, Rieske KO mouse fibroblasts, CellTiter-Glo, primary screen (AID 1508586;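 active means mean z-score across replicates of 1.96 or higher in either the MELAS or the Rieske mutant cell line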;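 further: z relative to plate mean and SD of compound and empty wells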); conditions: low glucose
[12] = drug combination growth inhibition, ovarian cancer – cell-based, oncology-focused library, rucaparib conditional, profiling panel (AID 1508598); conditions: patient-derived ovarian cancer cells, CellTiter-Glo viability, 144 h, stronger effect = lower value

CN(CC(=O)N(Cc1ccc(C2CCCCC2)cc1)c1ccc(C(=O)O)c(O)c1)S(=O)(=O)c1c(F)c(F)c(F)c(F)c1F
active: AC50 [1] 8.33 µM | AC50 [2] 11.8 µM | AC50 [3] 16.6 µM | AC50 [4] 6.61 µM | AC50 [5] 9.34 µM | AC50 [6] 3.32 µM | AC50 [7] 3.72 µM | IC50 [8] 8.33 µM

C[C@@H]1C(=O)OC2[C@H](O)[C@]34[C@H]5C[C@@H](C(C)(C)C)[C@]36[C@@H](OC(=O)[C@@H]6O)O[C@@]4(C(=O)O5)[C@]21O (stereo not given in full)
inactive: outcome [1] | outcome [2] | outcome [3] | outcome [4] | outcome [5] | outcome [6] | outcome [7] | outcome [8]

OCCn1cc(-c2cnc3nnn(Cc4ccc5ncccc5c4)c3n2)cn1
active: viability ([12]; at 0.000305 µM, OCI-P5x cells, with rucaparib 20 µM, 100% = cells with rucaparib alone) 99.5% | viability ([12]; at 0.0195 µM, OCI-P5x cells, without rucaparib) 99.8% | viability ([12]; at 1.25 µM, OCI-P5x cells, without rucaparib) 99.8% | viability ([12]; at 5 µM, OCI-P5x cells, with rucaparib 20 µM, 100% = cells with rucaparib alone) 97.4% | viability ([12]; at 5 µM, OCI-P5x cells, without rucaparib) 94.2%
7630: cell count [10]
2.68: SSMD [10]
8280: cell count ([9]; measured here: total cells without miR-34 induction)
0.57: z-score ([11]; Rieske KO mouse fibroblast survival, CellTiter-Glo 72 h)
1.2: fold change ([9]; measured here: relative caspase fold change +Dox/-Dox)
7870: cell count ([9]; measured here: total cells with miR-34 induction, stronger effect = lower value)
inactive: outcome [1] | outcome [2] | outcome [3] | outcome [4] | outcome [5] | outcome [7] | outcome [8] | fold change ([9]; stronger effect = lower value, cell number ratio, induced over uninduced) 0.95 | plate-normalised HSF1 focus index [10] 1.17 | z-score ([11]; MELAS cybrid survival, CellTiter-Glo 48 h, stronger effect = higher value) -0.449 | viability ([12]; at 0.000305 µM, OCI-C5x cells, with rucaparib 10 µM, 100% = cells with rucaparib alone) 111% | viability ([12]; at 0.000305 µM, OCI-C5x cells, without rucaparib) 109% | viability ([12]; at 0.000305 µM, OCI-P5x cells, without rucaparib) 102% | viability ([12]; at 0.00122 µM, OCI-C5x cells, with rucaparib 10 µM, 100% = cells with rucaparib alone) 118% | viability ([12]; at 0.00122 µM, OCI-C5x cells, without rucaparib) 110% | viability ([12]; at 0.00122 µM, OCI-P5x cells, with rucaparib 20 µM, 100% = cells with rucaparib alone) 106% | viability ([12]; at 0.00122 µM, OCI-P5x cells, without rucaparib) 105% | viability ([12]; at 0.00488 µM, OCI-C5x cells, with rucaparib 10 µM, 100% = cells with rucaparib alone) 119% | viability ([12]; at 0.00488 µM, OCI-C5x cells, without rucaparib) 113% | viability ([12]; at 0.00488 µM, OCI-P5x cells, with rucaparib 20 µM, 100% = cells with rucaparib alone) 102% | viability ([12]; at 0.00488 µM, OCI-P5x cells, without rucaparib) 102% | viability ([12]; at 0.0195 µM, OCI-C5x cells, with rucaparib 10 µM, 100% = cells with rucaparib alone) 118% | viability ([12]; at 0.0195 µM, OCI-C5x cells, without rucaparib) 112% | viability ([12]; at 0.0195 µM, OCI-P5x cells, with rucaparib 20 µM, 100% = cells with rucaparib alone) 102% | viability ([12]; at 0.0781 µM, OCI-C5x cells, with rucaparib 10 µM, 100% = cells with rucaparib alone) 124% | viability ([12]; at 0.0781 µM, OCI-C5x cells, without rucaparib) 117% | viability ([12]; at 0.0781 µM, OCI-P5x cells, with rucaparib 20 µM, 100% = cells with rucaparib alone) 102% | viability ([12]; at 0.0781 µM, OCI-P5x cells, without rucaparib) 101% | viability ([12]; at 0.313 µM, OCI-C5x cells, with rucaparib 10 µM, 100% = cells with rucaparib alone) 126% | viability ([12]; at 0.313 µM, OCI-C5x cells, without rucaparib) 118% | viability ([12]; at 0.313 µM, OCI-P5x cells, with rucaparib 20 µM, 100% = cells with rucaparib alone) 102% | viability ([12]; at 0.313 µM, OCI-P5x cells, without rucaparib) 106% | viability ([12]; at 1.25 µM, OCI-C5x cells, with rucaparib 10 µM, 100% = cells with rucaparib alone) 124% | viability ([12]; at 1.25 µM, OCI-C5x cells, without rucaparib) 113% | viability ([12]; at 1.25 µM, OCI-P5x cells, with rucaparib 20 µM, 100% = cells with rucaparib alone) 101% | viability ([12]; at 5 µM, OCI-C5x cells, with rucaparib 10 µM, 100% = cells with rucaparib alone) 148% | viability ([12]; at 5 µM, OCI-C5x cells, without rucaparib) 123%

O=C(Nc1ncc(-c2cc(C(F)F)nn2-c2c(Cl)cccc2Cl)s1)C1CC1
active: AC50 [1] 0.833 µM | AC50 [2] 13.2 µM | AC50 [3] 0.662 µM | AC50 [4] 2.35 µM | AC50 [5] 1.05 µM | AC50 [6] 5.26 µM | AC50 [7] 1.32 µM | IC50 [8] 1.18 µM

O=C(NC[C@H](O)CO)c1ccncc1Nc1ccc(I)cc1F
active: AC50 [1] 0.742 µM | AC50 [2] 1.32 µM | AC50 [3] 1.48 µM | AC50 [4] 0.417 µM | AC50 [5] 0.59 µM | AC50 [7] 0.332 µM
inactive: outcome [6] | outcome [8]
